# VACV mCherry inh = qHTS for Stage-Specific Inhibitors of Vaccinia Orthopoxvirus: mCherry Reporter Primary qHTS. 0.63% of 310,000 active. Potency, µM (titrated, usually from 36.5 µM), usual class: inhibitors. Vaccinia virus mCherry reporter infection, fluorescence; calls by dose curve; tested in A549 cells; also: nearly all actives have a fitted effect of over 35% in size
# VACV Venus inh = qHTS for Stage-Specific Inhibitors of Vaccinia Orthopoxvirus: Venus Reporter Primary qHTS; Vaccinia virus Venus reporter expression, fluorescence; Potency, µM (doses to about 36.5 µM), usual class: inhibitors; 0.46% of 330,000 active; AID 720580, 2013; calls by dose curve; tested in A549 cells; also: nearly all actives have a fitted effect of over 30% in size
# HCMV antiviral = qHTS Assay for inhibitors of the human cytomegalovirus (HCMV). HFF cells, HCMV-luciferase reporter, 72 h; active compounds read low. activity change, negative = inhibition, % at 57.5 µM. 4.5% of 410,000 active. AID 1259415, 2018; in the data active = activity change below about -60%; inconclusive = no clear call, values can overlap the other calls; inactive = above about -39%
#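 After 16 h attachment at 37C, HFF cells received test compound and HCMV-luciferase (1 PFU/cell); reporter luminescence read 72 h later, data normalized against buffer-only and known inhibitor Salinomycin.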
# FMDV inh = High Throughput Screening for Foot and Mouth Disease Virus Antivirals | 1.2% of 410,000 active | Potency, µM (series often up to 57.9 µM), usual class: inhibitors | FMDV antiviral cell-based qHTS; calls by dose curve; tested in HEK293T cells; also: read-out not given here; nearly all actives have a fitted effect of over 45% in size
# Marburg entry inh = qHTS for inhibitors of binding or entry into cells for Marburg Virus | Marburg virus pseudotyped entry inhibition, cell reporter | AID 540276, 2011 | 1.8% of 300,000 active | Potency, µM (titrated, usually from 37.8 µM), usual class: inhibitors; calls by dose curve; tested in HEK293 cells
# Lassa entry inh = qHTS for Inhibitors of binding or entry into cells for Lassa Virus; Lassa virus pseudotype entry inhibition, cell reporter; Potency, µM (top dose mostly 37.9 µM), usual class: inhibitors; 1.2% of 300,000 active; calls by dose curve; tested in HEK293 cells; also: nearly all actives have a fitted effect of over 50% in size
# A number is an active result; i = inactive; ? = inconclusive; nt = no result shown. Compounds with a hit are over-represented: about 6.5% of the library has one in this group of screens.
SMILES,VACV mCherry inh,VACV Venus inh,HCMV antiviral,FMDV inh,Marburg entry inh,Lassa entry inh
COc1cccc(OC)c1CN1CCC2(CCC(CNC(=O)c3ccn(C)n3)O2)CC1 (centres undefined),i,i,nt,i,nt,nt
CCC[C@H]1[C@@H](NS(=O)(=O)c2ccc(C)cc2)CC[C@@]23CCCN2C(=O)CCC[C@@H]13,nt,nt,-102.7,nt,nt,nt
COc1ccc(N2CCN(CCCNC(=O)c3cnn(-c4ccc(C)cc4)c3-n3cccc3)CC2)cc1,i,i,?,?,nt,i
COc1ccc(OCC(=O)N(Cc2cccc(OC)c2)C2CCS(=O)(=O)C2)cc1 (centres undefined),i,i,i,i,i,i
CCCCn1c(SCC(=O)Nc2cc(C(F)(F)F)cc(C(F)(F)F)c2)nnc1C(CC)N(C)C (centres undefined),i,?,-88.4,?,?,?
CN(CCO)C[C@H](O)Cn1cnc2c1c(=O)n(C)c(=O)n2C (tested in a mixture with another compound),nt,nt,nt,nt,i,nt
CC(=O)OC[C@H]1O[C@H](CCON=C(C)CCN2CCCc3nc(C)c(C)cc32)C=C[C@H]1OC(C)=O,nt,nt,nt,nt,i,nt
CCC(=O)c1ccc(OCc2ccc(C(=O)c3ccccc3)cc2)cc1,i,i,i,?,?,5.01µM
COc1ccc(/C=N/NC(=O)c2cccnc2)cc1CSc1ccccn1,i,i,?,i,?,i
Cc1ccc2nc(-c3ccc(NC(=S)NC(=O)C(C)C)cc3)sc2c1,i,i,i,nt,i,i
C/C(=N\NC(=O)C1COc2ccccc2O1)c1ccc(C)o1 (centres undefined),i,i,i,i,i,i
CCN(CC)CCN1C(=O)C(O)=C(C(=O)c2cccs2)[C@@H]1c1ccccn1,nt,nt,nt,nt,i,nt
Cc1ccsc1/C=C1\CCC(C2CCCC2)C1=O (centres undefined),i,i,i,i,7.9µM,?
Cc1ccc2nc(NC(=O)c3ccccc3F)sc2c1,i,i,i,i,?,?
[O-]c1ccccc1-[n+]1c(-c2ccccc2)cc(-c2ccccc2)cc1-c1ccccc1,i,i,-97,28µM,nt,nt
CC(C)(C)c1ccc(/C=N/NC(=O)c2ccccn2)cc1,i,i,i,i,3.2µM,?
CCOc1ccc(-c2nnc(SCC(=O)NCc3ccccc3)nc2-c2ccc(OCC)c(OC)c2)cc1OC,i,i,i,i,nt,?
O=[N+]([O-])c1ccc(N=Nc2ccc(O)cc2O)cc1,?,?,-99.4,i,?,10µM
NC(=NCc1ccc(Cl)cc1Cl)NC(=O)c1nc(Cl)c(N)nc1N,i,i,nt,i,nt,nt
CNCCC(Oc1ccccc1C)c1ccccc1 (centres undefined),nt,nt,nt,nt,14.1µM,?
O=c1/c(=C\c2ccccn2)sc2n1CN(c1ccccc1)CN=2,nt,nt,nt,nt,i,nt
O=C(/C=C/Nc1ccccc1)c1ccc(Cl)cc1Cl,nt,nt,i,i,nt,nt
O=C(OCc1ccccc1)c1ccc(NCc2cc(O)ccc2O)cc1,10µM,?,-87,10µM,?,2.5µM
NC1(C(=O)O)CCCc2ccc(N(CCCl)CCCl)cc21 (centres undefined),i,i,-63,i,10µM,?
COc1ccc(NC(=S)NC2CCCCCC2)c(OC)c1,i,i,-77,i,i,i
SMILES,VACV mCherry inh,VACV Venus inh,HCMV antiviral,FMDV inh,Marburg entry inh,Lassa entry inh
COc1cc(-c2ccc(NC(=O)NC3CC3)c(OC)c2)ccc1NC(=O)NC1CC1,nt,nt,-77,nt,nt,nt
Oc1ccccc1-[n+]1c(-c2ccccc2)cc(-c2ccccc2)cc1-c1ccccc1,i,i,-84,28µM,nt,nt
CC(O)(COc1ccccc1)c1ccc2c(c1)CN(Cc1cccnc1)CCO2 (centres undefined),i,i,nt,i,nt,nt
CCCC(=O)NC(c1cccs1)c1cc(Cl)c2cccnc2c1O (centres undefined),i,i,-114.1,i,3.55µM,?
COC(=O)c1ccc(CCc2cc(O)c(Br)cc2O)cc1,i,i,i,i,i,i
CCN1/C(=C/C=C/C2=[N+](CC)c3ccccc3C2(C)C)C(C)(C)c2ccccc21,i,nt,-99,3.5µM,nt,nt
O=c1c2cccnc2[nH]c(=S)n1CCCN1CCN(c2ccccc2F)CC1,i,i,i,i,i,?
Cc1ccc2nc(NC(=O)c3ccccn3)sc2c1,22µM,?,-98,8.9µM,?,nt
NC1(C(=O)O)CCc2cc(C(=O)O)ccc21 (centres undefined),i,i,nt,i,i,i

# Source: PubChem (National Center for Advancing Translational Sciences (NCATS))
